Data on 21 compounds can be found in PubChem BioAssay (NCATS).

Assay [1] can be described thus: qHTS Assay for Identifying Gametocytocidal Compounds (AID 743244). Also: potency is read from the fitted curve at half-maximal effect.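 As to max response: % is scaled to controls: 0 for no effect and ±100 for the full control effect; actives lower the fluorescent signal which means gametocytes are killed.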 The following applies: P. falciparum 3D7 stage III-V gametocytes, alamarBlue, 72 h; max response: stronger effect = lower value. The method in brief: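 Fluorescence at Ex 525/Em 598 nm, recorded 24 h after alamarBlue addition, reports residual metabolic activity of 3D7 gametocytes (stages III–V) following 72 h compound exposure at 37 °C, 5% CO2.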
For orientation: In qHTS, concentration-response curves come from the screen itself.

Assay [2] is described as follows: qHTS assay to identify small molecule inhibitors of chordoma cells - UCH-1 (AID 1259355). Also: nearly all actives have a fitted effect of over 55% in size. Also: potency is read from the fitted curve at half-maximal effect. The method, boiled down: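 Screening used approved and investigational drugs in 15-point titration against 800 seeded cells per well. A fixed combination of auranofin with camptothecin, doxorubicin, rubitecan and topotecan followed compound addition, and growth was scored by CellTiter-Glo after 48hr.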

The nature of assay [3]: qHTS profiling of the MIPE4 collection as inhibitors of Plasmodium falciparum (3D7) proliferation (AID 743344; call rule not given here;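 also: scaled between DMSO vehicle wells and 0.29 µM artemisinin as full inhibition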). The following applies: P. falciparum 3D7 in erythrocytes, SYBR Green DNA fluorescence, 72 h; at 28.5 µM (top of the series). The method in brief: (§1)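 Parasite DNA was quantified by SYBR Green I fluorescence (ex 485, em 535 nm) after overnight lysis in saponin/Triton buffer at room temperature. Cultures at 0.3% parasitemia and 2.5% hematocrit were first exposed to compound for 72 h at 37 C; signals were normalised to artemisinin (0.29 uM) and vehicle wells.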

Assay [4] can be described thus: qHTS profiling of the MIPE4 collection as inhibitors of Plasmodium falciparum (DD2) proliferation (AID 743345; call rule not given here). Conditions: P. falciparum Dd2 in erythrocytes, SYBR Green DNA, 72 h; at 28.5 µM (top of the series). The method in brief:
as §1

The nature of assay [5]: qHTS profiling of the MIPE4 collection as inhibitors of Plasmodium falciparum (DD2) proliferation (Rep 2) (AID 743346; call rule not given here). The following applies: P. falciparum Dd2 in erythrocytes, SYBR Green DNA, 72 h; at 28.5 µM (top of the series). The method, boiled down: as §1
The nature of assay [6]: qHTS profiling of the MIPE4 collection as inhibitors of Plasmodium falciparum (HB3) proliferation (AID 743347; call rule not given here;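 also: plate controls were DMSO vehicle wells for no effect and artemisinin wells for full effect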). Conditions: P. falciparum HB3 in erythrocytes, SYBR Green DNA, 72 h; at 28.5 µM (top of the series). The method in brief:
as §1

The nature of assay [7]: qHTS assay for small molecule antagonists of the retinoid-related orphan receptor gamma (ROR-gamma) signaling pathway - cell viability counter screen (AID 720652; active = well fitted curve in the direction sought with a large enough effect in the repeat runs; an effect the other way counts as inactive or inconclusive;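 also: CHO reporter cells with doxycycline-induced ROR-gamma expression; compound exposure lasted 16 hr before ATP read; % is scaled to controls: 0 for no effect and ±100 for the full control effect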). The method in brief:
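CHO RORE-LUC/TET-ROR line, 1,000 cells/well, 37 C 5% CO2 5 hr; cpd or DMSO + doxycycline induction, 16 hr. CellTiter-Glo, 30 min RT, luminescence = ATP content.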

Assay [8] in a line: qHTS assay for small molecule agonists of the antioxidant response element (ARE) signaling pathway measured by Nrf2-dependant transcriptional activity - cell viability counter screen (AID 720653; active = well fitted curve in the direction sought with a large enough effect in the repeat runs; an effect the other way counts as inactive or inconclusive; also: % is scaled to controls: 0 for no effect and ±100 for the full control effect). Conditions: ARE-bla HepG2 viability, CellTiter-Glo ATP luminescence, 16 h; stronger effect = lower value. The method in brief: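 ARE-bla HepG2 cells treated with compounds for 16 h at 37C; this counter screen measures viability as intracellular ATP by CellTiter-Glo luminescence after 30 min at room temperature.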

The nature of assay [9]: qHTS assay for cell viability of the p53RE-bla HCT-116 cell line (AID 743292). Also: % is scaled to controls: 0 for no effect and ±100 for the full control effect; nearly all actives have a fitted effect of over 55% in size. The method in brief: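 After plating at 4,000 cells per well and a 5 h rest at 37 C, HCT-116 cells carrying p53RE-bla received test chemicals in DMSO. Sixteen hours later at 37 C, CellTiter-Glo was added and luminescence recorded following 30 min at room temperature.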

Several values for one entry are separate records, joined by “and”; a condition that tells them apart may be missing. Equal values may be shown once. Results filed as inconclusive are left out. Activity calls are given as the source filed them. Unless noted, calls follow the shape of the dose curve; as a rule, active = well fitted curve in the direction sought with a large enough effect; inconclusive = small, poorly fitted or top-dose-only effect, or another doubt; inactive = no such curve, though single readings can be large; an effect the other way counts as inactive or inconclusive.

For the compound `FC(F)OC(Cl)C(F)(F)F` (stereo not given), the max response in assay [1] is -3.13% (inactive). Further, the Potency entry in assay [2] is “inactive”.

On to `NC(=O)[C@@H]1C[C@]2(NC(=O)NC2=O)c2cc(F)ccc2O1`, for which the max response in assay [1] was -13.1% (inactive). Moreover, the Potency entry in [2] is “inactive”.

Compound `O=C(O)[C@H]1C(=CCO)O[C@H]2CC(=O)N12` showed a parasite growth, % of DMSO control in [3] of 93.2%. In addition, in assay [4], the parasite growth remaining, % of DMSO control (lower = more inhibition) was determined as 103%. Moreover, the parasite growth, % of control (lower = inhibition) in assay [5] is 115%. Also, in assay [6], the growth, % of control is 93.1%. Also, the Potency entry in assay [2] was “inactive”.

As to `O=c1n(CC2CO2)c(=O)n(CC2CO2)c(=O)n1CC1CO1` (stereo not given), the outcome in assay [7] and in assay [9] was inactive. Moreover, the max response was -19.7% (inactive) and -11.1% (inactive) in [8]; 6.57% (inactive) in [1]. Further, the Potency entry in assay [2] is “inactive”.

On to `CC/C=C\C/C=C\C/C=C\C/C=C\C/C=C\C/C=C\CCC(=O)O`, for which, in assay [1], the max response is -1.97% (inactive). Besides, the Potency result in [2] was “inactive”.

For `OC[C@@H](O)C(O)[C@H](O)CO`, in assay [1], the max response was 3.78% (inactive). Besides, the Potency entry in assay [2] was “inactive”.

Consider `CCCCCCCCCC(=O)NO`, for which, in assay [1], the max response is -1.94% (inactive) and 4.66% (inactive). Besides, the Potency entry in assay [2] was “inactive”.

Consider `CC(C)CCC[C@@H](C)[C@H]1CC[C@H]2[C@@H]3CC=C4C[C@@H](O)CC[C@]4(C)[C@H]3CC[C@]12C`, for which the results for the max response in assay [8] and in assay [1] were -4.46% (inactive) and -0.629% (inactive), respectively. In addition, in [9], the compound was classed as inactive. In addition, in [2], the Potency result was “inactive”.

With `CC(=NCc1ccccc1)c1ccccc1O`, in assay [1], the max response is -2.19% (inactive). In assay [2], the Potency result is “inactive”.

With `CC[C@H]1OC(=O)[C@H](C)[C@@H](O[C@H]2C[C@@](C)(OC)[C@@H](O)[C@H](C)O2)[C@H](C)[C@@H](O[C@@H]2O[C@H](C)C[C@H](N(C)C)[C@H]2O)[C@](C)(O)C[C@@H](C)CN(C)[C@H](C)[C@@H](O)[C@]1(C)O`, the call in [7] and in assay [9] was inactive. In addition, the max response in assay [8] was -20.4% (inactive). In assay [2], the Potency result is “inactive”.

On to `CC(C)(C)CC(C)(C)c1cc(Cc2cc(C(C)(C)CC(C)(C)C)cc(-n3nc4ccccc4n3)c2O)c(O)c(-n2nc3ccccc3n2)c1`, for which the max response in [1] was -7% (inactive). Also, the Potency result in assay [2] is “inactive”.

On to `CNC(=O)c1c(I)c(C(=O)NCC(=O)Nc2c(I)c(C(=O)O)c(I)c(C(=O)NCCO)c2I)c(I)c(N(C)C(C)=O)c1I`, for which, in [1], the max response was 1.95% (inactive). Besides, in assay [2], the Potency entry is “inactive”.

Take `CC1CC(O)CC(C)(C)C1` (stereo not given): the max response in [1] was -5.15% (inactive). Moreover, the Potency result in assay [2] was “inactive”.

In the case of `CCN1\C(=C/C=C/C=C/c2sc3ccccc3[n+]2CC)Sc2ccccc21`, the Potency in [1] is 11.2 µM (active); in assay [2], 14.1 µM (active).

With `C=CC1=C(C(=O)O)N2C(=O)[C@@H](NC(=O)/C(=N/OCC(=O)O)c3csc(N)n3)[C@H]2SC1` (stereo in doubt), the max response in [1] was -1.34% (inactive). Also, the Potency result in assay [2] is “inactive”.

With `Cc1ncc(C[n+]2csc(CCO)c2C)c(N)n1`, the max response in assay [1] was 2.57% (inactive). Also, the Potency result in assay [2] was “inactive”.

As to `OCl`, the result in assay [7] and in assay [9] was inactive. Besides, the max response is -6.58% (inactive) in assay [8] and 13.5% (inactive) in assay [1]. Besides, the Potency entry in [2] was “inactive”.

Turning to `O=C1C2CC3CC1CC(O)(C3)C2`, the max response in assay [1] is 6.58% (inactive). In addition, the Potency result in [2] is “inactive”.

`C[C@@H]1O[C@@H]1P(=O)(O)O`: the max response in assay [1] is -12.6% (inactive). Further, the Potency result in [2] is “inactive”.

In the case of `CC(=O)Nc1ccc(OC(C)=O)cc1`, the max response in [1] is -5.2% (inactive). Further, the Potency result in [2] was “inactive”.

`CN[C@@H]1[C@H](O[C@H]2[C@H](O[C@H]3[C@H](O)[C@@H](O)[C@H](N=C(N)N)[C@@H](O)[C@@H]3N=C(N)N)O[C@@H](C)[C@]2(O)CO)O[C@@H](CO)[C@H](O)[C@H]1O`: the max response in [1] is 8.75% (inactive). In addition, the Potency result in [2] was “inactive”.
